Experimental data from PubChem BioAssay AID624483 (NMMLSC, 2012).
Out of some 360,000 compounds screened, about 11,000 (3.1%) were called active. Roughly 2% stayed inconclusive and do not appear here. What follows is part of a selection rich in actives, with near analogues and random picks from the rest. Values without a mark were called inactive. No stated cut-off is given here; in the data, active means fluorescence intensity above about 16000; inconclusive means no clear call, values can overlap the other calls; inactive means below that.

Assay: compound fluorescence in toxin protease inhibitor counterscreen, primary screen, artefact control for toxin protease inhibitor project, biochemical, multiplex microsphere, HTS (AID 624483)
Conditions: compound autofluorescence counterscreen, microsphere flow cytometry; active compounds read high

Structure (SMILES)	fluorescence intensity
COc1ccc(N(Cc2cc3ccc(C)cc3[nH]c2=O)S(=O)(=O)c2ccccc2)cc1	4310
Cc1cc(=O)oc2cc(OC(C)C(=O)Nc3ccc(N4CCOCC4)cc3)ccc12 (stereo not given)	22000 (active)
Nc1nnnn1/N=C/c1cccc(Br)c1	3440
CCOC(=O)NNc1cc(C(F)(F)F)ccn1	3590
Cc1cccc(OCc2nnc(SCn3nnc4ccccc4c3=O)o2)c1	4060
CCCCNC(=O)CSc1nccn1Cc1ccccc1	8790
Cc1ccccc1N1CCN(CC(=O)NCc2ccc(Cl)cc2)CC1	4200
O=C(NC1CCN(C(=S)Nc2ccc(Cl)cc2)CC1)C1CCCCC1	3100
CCC(c1nnnn1-c1ccc2c(c1)OCCO2)N1CCN(c2ccc(C(F)(F)F)cn2)CC1 (stereo not given)	5170
CCN(CC)C(=O)CSc1nnc(-c2cnccn2)n1-c1ccc(C)cc1	23200 (active)
Cc1ccc(C)c(NS(=O)(=O)c2cc(Br)cnc2N)c1	2420
CC(c1ccccn1)N(C)C(=O)c1ccc2nc(Cc3cccc(Cl)c3)oc2c1 (stereo not given)	5500
COc1cccc(C(O)c2ncc(-c3ccc4ccccc4c3)[nH]2)c1 (stereo not given)	4120
COc1ncnc2sc3c(c12)CCCC3	23600 (active)
CCn1c(SCC(=O)NCC2CCCO2)nc2cc(S(=O)(=O)N3CCCCC3)ccc21 (stereo not given)	3450
Cc1ccc(SCCSc2ncccn2)cc1	4180
CC(C)(C)C1CCC(=O)N2CCC[C@]2(c2ccccc2)C1 (stereo not given in full)	5900
Cc1nnsc1C(=O)Nc1cccc(Cl)c1C	4480
COc1ccc(C(=O)NCC[N+](C)(C)C)cc1	5780
Cc1ccc(-c2csc(N(Cc3ccco3)C(=O)c3cccs3)n2)cc1	2850
COc1ccc(Sc2ccc(NC(=O)c3cccc(Cl)c3)cc2C#N)cc1	3440
CCOC(=O)C1=C(CN2CCc3ccccc32)NC(=O)NC1c1cccc([N+](=O)[O-])c1 (stereo not given)	15000
Cc1cc2c(cc1C)N1C(=O)c3cc4ccccc4cc3NC(=O)C1C(=O)N2 (stereo not given)	5850
COC(CNC(=O)c1ccc2c(c1)ncn2-c1cc(C)cc(C)c1)OC	3480

Structure (SMILES)	fluorescence intensity
O=C(NCc1ccc(F)cc1)c1cc(C2CCCCN2C(=O)C2CCCCC2)on1 (stereo not given)	3660
c1ccc2cc3[nH]c(CN4CCCCC4)nc3cc2c1	5430
CC1Cc2ccccc2N1C(=O)Cn1cnc2ccccc2c1=O (stereo not given)	3200
Cc1nn(Cc2ccccc2)c(C)c1C(=O)NCCCN1CCCC1=O	3680
COC(=O)c1sccc1N/N=C(\C)c1ccc(F)c(Cl)c1	22300 (active)
Cc1cc(O)ccc1-c1cc(C(=O)NCc2cc(C(F)(F)F)cc(C(F)(F)F)c2)[nH]n1	4030
COc1ccc2cc(C(=O)NCC3CCCO3)[nH]c2c1 (stereo not given)	3630
Fc1ccccc1OCCCCn1cncn1	5750
CCN(CC(=O)Nc1ccc2c(c1)OCCO2)Cc1cc(=O)oc2cc(C)c(C)cc12	10100
CCCOc1ccc(-c2nc(N)n[nH]2)cc1	16700 (active)
CCOC(=O)C1CCN(C(c2cc3cc(C)cc(C)c3[nH]c2=O)c2nnnn2C2CCCCC2)CC1 (stereo not given)	11300
Cn1c(Nc2ccc(F)cc2)nc2cc(-c3ccsc3)sc2c1=O	3640
O=[N+]([O-])c1ccc(CN2CC(N3CC=CC3)CS2(=O)=O)cc1 (stereo not given)	6550
CCCn1nc2cc(C(=O)NCc3ccccc3)ccc2c1OCC	4050
COc1ccc(C(=O)N2CCCCC2c2cc(C(=O)Nc3ccc(F)c(Cl)c3)no2)cc1 (stereo not given)	3750
COc1ccc(C(c2nnnn2C2CCCC2)N2CCN(C/C=C/c3ccccc3)CC2)cc1 (stereo not given)	5910
CCOC(=O)c1cccc(NC(=O)CCn2nnc3ccccc32)c1	4180
Cc1ccccc1OCC(=O)NNC(=O)c1ccc(-n2cncn2)c([N+](=O)[O-])c1	5300
CCNc1nc(NC(C)C)nc(N2CC(=O)N(CC(=O)OCC)C2=N)n1	10500
Cn1c(NC(=O)c2ccco2)c(-c2ccccc2Cl)c(=O)c2ccccc21	5600
O=C(CCC(=O)Nc1ccccc1)N/N=C/c1ccccc1F	2560
COCCCn1c(Cc2csc(Nc3cccc(Cl)c3)n2)nnc1SCC(=O)OC1CCCCC1	3010
COc1ccc2c(c1)CCc1c(C(=O)N3CCCC3)noc1-2	21100 (active)
CCOC(=O)[C@]12CCCC=C1N(Cc1ccc3c(c1)OCO3)C(=O)[C@H](CC(=O)N1CCN(C(=O)c3ccco3)CC1)C2	3930

Structure (SMILES)	fluorescence intensity
Cc1ccc(CN2C(=O)N/C(=C/c3cc(C)n(-c4ccccn4)c3C)C2=O)cc1	9250
CC(=O)c1ccc(NC(=O)CSc2nc3ccccc3c(=O)n2CCCN2CCOCC2)cc1	3650
COc1ccc(-c2cc(=O)oc3cc(OC(C)C(=O)Nc4ccc(CN5CCOCC5)cc4)ccc23)cc1 (stereo not given)	5340
CC(C)(C)NC(=O)NC(=O)COC(=O)Cc1c(F)cccc1Cl	4470
c1ccc2c(C[n+]3csc4ccccc43)cccc2c1	24500 (active)
CC(C)NC(=O)C(=O)NCCN1CCN(S(=O)(=O)c2ccc(Cl)cc2)CC1	10600
O=C(Nc1c(Br)cc2c(c1Br)Cc1ccccc1-2)C(F)(F)F	3730
Cc1ccc(-c2noc(CN3CCN(Cc4ccccc4)CC3)n2)cc1	23500 (active)
COc1ccccc1CNC(=O)C1CCN(c2nc3ccccc3o2)CC1	21300 (active)
COCCNC(=O)c1cc2c(Br)ccc(Br)c2nc1N	4280
COc1ccc(C2=NOC3(CC(=O)N(c4ccc(Cl)cc4)C3=O)C2)c(OC)c1 (stereo not given)	20500 (active)
COc1ccc(S(=O)(=O)N2CCCCC2c2cc(C(=O)NCc3ccc(F)cc3)no2)cc1 (stereo not given)	2840
Cc1ccccc1C1CC(c2cccs2)=NN1S(C)(=O)=O (stereo not given)	6430
C=CCNCCCCOc1ccccc1	2600
CNc1cncc(-c2ccc(NS(C)(=O)=O)cc2)n1	3500
O=C(c1cc2ccccc2s1)N1CCN(c2ccccn2)CC1	5840
O=C(NCCO)C(=O)NCC(c1ccc2c(c1)OCO2)N1CCN(c2ccc(F)cc2)CC1 (stereo not given)	5880
CCCCOc1ccc(C(=O)NCc2ccncc2)cc1	20300 (active)
CCc1ccc(-c2nnn(Cc3nn[nH]n3)n2)cc1	20100 (active)
O=C(Nc1ccccc1-c1ccccc1)c1cccs1	4880
COc1ccc2c(c1)CCc1c(C(=O)Nc3c(C)n(C)n(-c4ccccc4)c3=O)noc1-2	21100 (active)
Cn1cccc1Cc1nnc(SCC(=O)NCCc2ccccc2)n1-c1ccc(F)cc1	5310
O=C(COC(=O)CCc1ccc(S(=O)(=O)N2CCOCC2)cc1)Nc1cccc(Cl)c1	4250
Nc1c(-c2ccc(F)cc2)cnc2ncnn12	6020

Structure (SMILES)	fluorescence intensity
Cc1nc(C(F)(F)F)ccc1C(=O)N1CCC1(C)C(=O)NS(=O)(=O)c1ccccc1 (stereo not given)	2950
COc1ccc(C(=O)NC2(C(F)(F)F)NC(=O)N(CCCc3ccccc3)C2=O)c(OC)c1OC (stereo not given)	8270
O=C(NCC1CCCO1)c1cc2c(s1)CCCC2 (stereo not given)	8290
COCCCn1c(SCC(=O)Nc2ccccc2)nnc1-c1ccncc1	3490
NC(Cc1ccccc1)c1csc(Nc2cc(Oc3ccccc3)ncn2)n1 (stereo not given)	3760
CC(C)C[C@@H]1COc2cc(N3CCC[C@@H]3CO)ccc2S(=O)(=O)N1	6270
c1ccc2c(c1)C(=NC1CCCCC1)NC2=NC1CCCCC1	8360
C=CCSc1nc(Cc2ccc(Cl)cc2)nc2ccccc12	23600 (active)
Cc1c(C(C)CCCO)oc(=O)c2c1Oc1c(C)c(C(C)C[C@@H](C)O)oc(=O)c1C2 (stereo not given in full)	3640
O=[N+]([O-])c1c(NCCO)cc(Sc2nc3ccccc3s2)c2nonc12	16100 (active)
CC(C)CCN1NC2(CCC(C)CC2)NC1=S (stereo not given)	3830
COc1ccccc1Oc1ccc(S(=O)(=O)Nc2cccnc2)cc1	21600 (active)
N[C@@H](Cc1c[nH]c2ccccc12)c1nnc(SCc2c(F)cccc2Cl)o1	22800 (active)
C[C@@H]1CN([C@@H](C)CO)C(=O)c2cc(Br)cnc2O[C@H]1CN(C)Cc1ccc(-c2ccccc2)cc1	2930
O=C(Cc1cccs1)N1CCCC(c2nc(-c3ccc(S(=O)(=O)N4CCCC4)cc3)no2)C1 (stereo not given)	16600 (active)
O=S(=O)(NCCNS(=O)(=O)c1ccccc1)c1ccccc1	22900 (active)
O=C(/C=C/NCc1ccc(F)cc1)c1ccccc1	2490
Cc1nc([N+](=O)[O-])cn1CC(=O)Nc1ccc(Cl)cc1	3080
O=C(NCc1ccco1)c1ccc(Cn2c(=O)c3sccc3n(Cc3ccc(F)cc3)c2=O)cc1	5200
CCc1nc2nc(C)c(NS(=O)(=O)c3ccc4c(c3)CCCC4)c(=O)n2[nH]1	4030
CCOC(=O)c1cccc(NC(=O)CCOc2ccccc2)c1	3720
CC(=O)OCC(C)n1c(=O)c2ccccc2n1C(C)=O (stereo not given)	6200
Nc1ccc(SCCN2C(=O)c3ccccc3C2=O)cc1	19900 (active)
